Results as given in PubChem BioAssay (Tox21).
“And” between values parts separate entries of the source, which are not always exact repeats. Equal values may be shown once. Results filed as inconclusive are left out. A call without a number means that no potency is given here. Unmarked numbers belong to inactive results. The source made the active and inactive calls. The call rests on the fitted dose curve; in most records, active means well fitted activation curve with a large enough effect in the repeat runs; inconclusive means weak or mixed curves; inactive means flat fitted curve, though single readings scatter.

Experiment: A CellTox Green Cytotoxicity Assay to monitor cytotoxicity in HEK293 cells - 16 hour (AID 1224888); further: nearly all actives have a fitted effect of over 35% in size
Conditions: CellTox Green fluorescence; series mostly up to 76.8 µM
Description: National Center for Advancing Translational Sciences [NCATS]
NIH Chemical Genomics Center [NCGC]
U.S. Environmental Protection Agency [EPA]
National Institutes of Environmental Health Sciences [NIEHS]
National Toxicology Program [NTP]
Cell-based models are critical for drug discovery. Determining the natural cytotoxic effects resulting from test compounds is an essential research activity. A CellTox Green Cytotoxicity Assay to monitor cytotoxicity in real time of continues cell culture during 40 hours of the compound treatment was used to screen Tox21 10K library compounds in Hek293 cells. CellTox Green Cytotoxicity Assay is a nonlytic, homogeneous, biofluorescent method to measure cytotoxicity in cell culture after experimental manipulation. The assay system uses a proprietary asymmetric cyanine dye that is excluded from viable cells but preferentially stains the dead cell's DNA. […] Viable cells produce no appreciable increases in fluorescence. Therefore, the fluorescence signal produced by the binding interaction with dead cell DNA is proportional to cytotoxicity.
The mixture of Hek293 cell suspension and reagents were dispensed at 600cells/6 ul/well in 1536-well tissue culture treated black solid bottom plates using a Multidrop dispenser. After the assay plates were incubated at a 37 C/5% CO2 incubator for 5 hours, 23 nL of compounds dissolved in DMSO, positive and negative controls was transferred to the assay plate by a pintool work station. The plates were incubated at 37 C for 40 hours. The fluorescence intensity were measured at 0h, 8h, 16h, 24h, 32h and 40h time points using ViewLux plate reader during compound treatment.
Potency means the concentration at half of the fitted maximal effect.

SMILES	Potency	activity change
Clc1cc(Cl)c(-c2c(Cl)c(Cl)cc(Cl)c2Cl)cc1Cl	inactive	–
CSc1c(Cl)c(Cl)c(Cl)c(Cl)c1Cl	inactive	–
CC(=O)Oc1ccc(C2(c3ccc(OC(C)=O)cc3)Oc3ccccc3NC2=O)cc1	inactive	–
CCCCCCCCCCCCCCCC	inactive	–
CC1CCCNC1 (stereo not given)	inactive	–
CO[C@H]1C=CO[C@@]2(C)Oc3c(C)c(O)c4c(O)c(cc(O)c4c3C2=O)NC(=O)/C(C)=C\C=C/[C@H](C)[C@H](O)[C@@H](C)[C@@H](O)[C@@H](C)[C@H](OC(C)=O)[C@@H]1C	inactive	–
O=C1OC(=O)c2cccc3cccc1c23	inactive	–
C=CCCCCCCC=C	inactive	–
COc1ccccc1C=O	inactive	–
CCCCN(C)C	inactive	–
CNC(=S)NN	inactive	–
CCCCCCCCCCCCOC(=O)c1cc(O)c(O)c(O)c1	54.7 µM (active) and 43.6 µM (active)	–
O=C(Nc1ccc(Cl)c(Cl)c1)c1cc(Cl)cc(Cl)c1O	inactive	–
CCCCOCC	inactive	–
CCCCCCCC/C=C\CCCCCCCC(=O)NCc1ccc(O)c(OC)c1	inactive	–
C=C/C=C/C=C/CCCCC	–	-0.0444% [at 15.8 µM, active compounds read high]
CCN(CC)c1ccc(N)cc1	inactive	–
Clc1nc2ccccc2s1	inactive	–
CCCCCCCC/C=C\CCCCCCCC(=O)N(C)CC(=O)O	24.5 µM (active)	–
CCC(C)c1cc([N+](=O)[O-])cc([N+](=O)[O-])c1OC(=O)OC(C)C (stereo not given)	inactive	–

SMILES	Potency	activity change
Cc1cccc(C)n1	inactive	–
CC(C)c1ccc(O)c(C(C)C)c1	19.5 µM (active)	–
CC(C)=CCCC(C)CCOC(=O)C(C)C (stereo not given)	inactive	–
Clc1ccccc1CN1CCc2sccc2C1	inactive	–
C[Si](C)(C)Cl	inactive	–
O=C1OC(=O)c2ccc3c4c(ccc1c24)C(=O)OC3=O	inactive	–
C[Si](C)O[Si](C)C	inactive	–
CC1(C)C(=O)N(Br)C(=O)N1Br	inactive	–
CC(C)(C)c1n[nH]c(=O)n(N)c1=O	inactive	–
O=c1cccc[nH]1	inactive	–
COC(=O)[C@]1(C)CCC[C@@]2(C)[C@H]1CC=C1C=C(C(C)C)CC[C@@H]12	38.9 µM (active)	–
Cc1c(-c2ccc(O)cc2)n(Cc2ccc(OCCN3CCCCCC3)cc2)c2ccc(O)cc12	23.9 µM (active)	–
Cc1cccc(Br)c1	inactive	–
Nc1ccc2cc3ccc(N)cc3nc2c1	49 µM (active) and 21.3 µM (active)	–
CCN=c1cc2oc3cc(NCC)c(C)cc3c(-c3ccccc3C(=O)OCC)c-2cc1C	10.9 µM (active) and 11 µM (active)	–
CCOC(=O)[C@@](C)(N)Cc1ccc(O)c(O)c1	inactive	–
O=C(O)CCCCCCC(=O)O	inactive	–
CN1[C@@H]2CC[C@H]1CC(OC(=O)C(CO)c1ccccc1)C2 (stereo not given in full)	inactive	–
Cc1ccc2ccc3cccc4ccc1c2c34	inactive	–
COc1cccc(OC)c1O	inactive	–
